Inconclusive results are not listed. Entries that show only a call come without a potency. Active and inactive are the calls of the source. Calls come from the whole dose curve; as a rule, active = well fitted cell-killing curve with a large enough effect in the repeat runs (not every such curve was filed as active); inconclusive = weak or mixed curves, or effect the other way; inactive = no such curve, though single readings can be large or run the other way.
Experiment: qHTS assay to identify small molecule antagonists of the estrogen related receptor signaling pathway with the pleiotropic PPARgamma coactivator (PGC) from Tox21 10K library - cell viability counter screen (AID 1224840); note: nearly all actives have a fitted effect of over 40% in size
Conditions: PGC/ERR reporter cells viability, CellTiter-Fluor, 17.5 h; series mostly up to 92.4 µM
From the text: National Center for Advancing Translational Sciences [NCATS]
NIH Chemical Genomics Center [NCGC]
U.S. Environmental Protection Agency [EPA]
National Institutes of Environmental Health Sciences [NIEHS]
National Toxicology Program [NTP]
U.S. Food and Drug Administration [FDA]
Estrogen related receptors (ERRs), the first orphan nuclear receptors discovered, play an important role in the control of cellular energy metabolism. ERRs are required for high-energy production in response to the environmental challenges. The pleiotropic PPARgamma coactivator (PGC) is a major partner of ERR and a key regulator in energy homeostasis. Together they have been implicated in the etiology of metabolic disorders such as Type 2 diabetes and metabolic syndrome. ERR-alpha was also identified as an adverse marker for breast cancer progression; ERR-alpha-positive tumors have a poor prognosis. To screen and to identify environmental compounds that perturb the ERR and PGC/ERR signaling pathways could provide valuable information for potential therapeutic or preventive measures in the treatment of metabolic disease. To differentiate true PGC/ERR antagonists or agonist from cytotoxic substances, the assay is multiplexed with cell viability assay.
Tox21 Assay Protocol Summary:
The PGC/ERR cells were dispensed at 2,000 cells/5 ul/well in 1536-well white plates using a Multidrop dispenser. After the assay plates were incubated at a 37 C/5% CO2 incubator for 6 hours, 23 nL of compounds dissolved in DMSO, positive and negative controls or DMSO only was transferred to the assay plate by a pin tool. The plates were incubated at 37 C for 17.5 hours. 1 ul/well of CellTiter-Fluor reagent was added into the assay plates using a Flying Reagent Dispenser. After 30-minute incubation at 37 C/5% CO2, the fluorescence intensity in the plates was measured using a ViewLux plate reader.
Potency is the fitted concentration of half-maximal effect.

| Structure (SMILES) | Potency |
| --- | --- |
| CCNC(=S)NCC | inactive |
| CC(=O)Oc1ccc(C)cc1 | inactive |
| CC(O)CC(C)(C)O (stereo not given) | inactive |
| C=CCCCCCCCCC(=O)O | inactive |
| O=C(O)Cn1c(=O)n(Cc2ccc(Br)cc2F)c(=O)c2ccc(Cl)cc21 | inactive |
| O=C(O)c1cc2ccccc2cc1O | inactive |
| CN(C)c1ccc(O)c2c1C[C@H]1C[C@H]3[C@H](N(C)C)C(=O)C(C(N)=O)=C(O)[C@@]3(O)C(=O)C1=C2O | inactive |
| O=[N+]([O-])c1ccc2nc[nH]c2c1 | inactive |
| CSc1ccc(Cl)cc1 | inactive |
| O=C(O)c1ccc(S(=O)(=O)N(Cl)Cl)cc1 | inactive |
| Cc1ccc(S(=O)(=O)N=C=O)cc1 | inactive |
| CC(=O)OC1CC(C)OC(C)O1 (stereo not given) | inactive |
| CC(C)CC(C)O (stereo not given) | inactive |
| COCCCN | inactive |
| CCNc1ccccc1 | inactive |
| C=CC(=O)OCCC(=O)O | inactive |
| O=C(O)c1ccccc1C(=O)O | inactive |
| O=S(=O)(O)c1ccc(N=Nc2c(O)ccc3cc(S(=O)(=O)O)ccc23)cc1 | 48.6 µM (active) |
| CN/C(=C\[N+](=O)[O-])NCCSCc1csc(CN(C)C)n1 | inactive |
| CC1(C)S[C@@H]2[C@H](NC(=O)COc3ccccc3)C(=O)N2[C@H]1C(=O)O | inactive |

| Structure (SMILES) | Potency |
| --- | --- |
| Clc1ccccn1 | inactive |
| N#Cc1ccccc1 | inactive |
| OC1C(O)C(O)C(O)C(O)C1O (stereo not given) | inactive |
| COc1ccc(C)cc1N | inactive |
| O=C(OCC1CCC2OC2C1)C1CCC2OC2C1 (stereo not given) | inactive |
| COc1ccc(OC)cc1 | inactive |
| COCCOC(=O)c1ccccc1C(=O)OCCOC | inactive |
| CCCCCCO | inactive |
| CCOC(=O)n1ccn(C)c1=S | inactive |
| COc1ccc(N)c(C)c1 | inactive |
| COc1ccc(CCC(C)=O)cc1 | inactive |
| CC(C)CC(=O)CC(C)CC(C)C (stereo not given) | inactive |
| CC(C)=CCl | inactive |
| CCCCCCCO | inactive |
| CCCCCCCCCCCCCCCCO | inactive |
| CCCCC(C=O)CC (stereo not given) | inactive |
| CC1(C)NC(=O)NC1=O | inactive |
| C=C(C)C(=O)OCC(C)C | inactive |
| Cc1ccc([N+](=O)[O-])cc1S(=O)(=O)O | inactive |
| CNC(=O)Oc1ccc2c(c1)[C@]1(C)CCN(C)[C@@H]1N2C | inactive |
